Rows were chosen to be rich in hits. Some 4.3% of all compounds tested hit in one or more screens of this group.
MCF10A rereplic: inducers of DNA re-replication in MCF 10A breast cells. AID 624296. MCF 10A DNA re-replication, Hoechst nuclear intensity, 48 h. Potency, µM (doses to about 46.1 µM), without a hit: at the top dose activity, positive = re-replication, most hits filed as activators. 350,000 tested, 2.9% active; further: potency means the concentration at half of the fitted maximal effect; % of control where 0% means no effect; nearly all actives have a fitted effect of over 50% in size
Giardia killer: Giardia lamblia killing | activity change, % at 7.66 µM, hits read low | Giardia lamblia trophozoite viability | 340,000 tested, 0.15% active | AID 540267; in the data active means activity change below about -80%; inconclusive means between about -30% and that limit;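 further: parasites exposed to compound for two days anaerobically before the ATP read; on the % scale 0 is the no-effect control and ±100 the full control effect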
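Anaerobic 48 hrs incubation at 37 deg C of 100 trophozoites/well with test compounds; ATPLite 1-Step luminescence, 15-30 min RT, reports cellular ATP as viability.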
uPA surface inh: blocks generation of uPA at the cell surface; cell surface uPA generation assay, qHTS; Potency, µM (titrated, usually from 38.3 µM), for inactives: top-dose activity change, negative = inhibition, hits mostly inhibitors; 330,000 tested, 0.31% active; AID 540303; active means well fitted inhibition curve with a large enough effect; inconclusive means small, poorly fitted or top-dose-only effect; inactive means no such curve, though single readings can be large or run the other way; tested in mouse RAW 264.7 cells; further: potency means the concentration at half of the fitted maximal effect; on the % scale 0 is the no-effect control and ±100 the full control effect; nearly all actives have a fitted effect of over 55% in size
SW480 rereplic: induces DNA re-replication in SW480 colon adenocarcinoma cells. SW480 DNA re-replication, Hoechst DNA content imaging, 48 h. AID 624297. Potency, µM (titrated, usually from 46.1 µM), without a hit: at the top dose re-replication activation, hits mostly activators. 340,000 tested, 1.8% active; further: potency means the concentration at half of the fitted maximal effect; % of control where 0% means no effect; nearly all actives have a fitted effect of over 55% in size
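DNA re-replication was detected as more nuclei of elevated Hoechst intensity after 48 hr exposure to compound (23 nL pinned per well of 250 cells).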
Active calls of the source: *; u = inconclusive; x = no result given; ! = not active in a repeat. Unless noted, the call rests on the fitted dose curve; in most records, active means well fitted activation curve with a large enough effect; inconclusive means small, poorly fitted or top-dose-only effect; inactive means no such curve, though single readings can be large or run the other way.

SMILES | MCF10A rereplic | Giardia killer | uPA surface inh | SW480 rereplic
OC[C@H]1O[C@@](CO)(O[C@H]2O[C@H](CO)[C@@H](O)[C@H](O)[C@H]2O)[C@@H](O)[C@@H]1O | 3% | x | x | 3%
COc1cccc(/C=N/NC(=O)CNC(=O)COc2ccccc2)c1O | 6% | 27 | u | 3.3µM*
O=C(Nc1ccc(S(=O)(=O)Nc2ncccn2)cc1)C12CC3CC(CC(Cl)(C3)C1)C2 | -3% | 15 | -1% | 1%
O=[N+]([O-])c1cc(Cl)c(O)c2ncccc12 | u | 0 | -12% | 10µM*
COC(=O)C1=CN(Cc2ccc(OC)c(OC)c2)C=C(C(=O)OC)C1c1ccc(F)cc1 | 18µM* | 15 | 9% | 21µM*
CCN1CCCC1CN(Cc1cc2ccc(C)cc2[nH]c1=O)C(=S)Nc1ccc(OC)cc1 (configuration not stated) | u | -20 | -9% | u
CCN(CC)CCNC(=O)CCc1nnc2ccc(N3CCC(C)CC3)nn12 | -3% | 8 | -5% | u
CCc1ccc2c(c1)[C@H]1OCC[C@H]1[C@@H](c1cccs1)N2 | 5.8µM* | -9 | -15% | 5.2µM*
CCC1Sc2ccc(S(=O)(=O)N3CCN(c4ccccc4)CC3)cc2NC1=O (configuration not stated) | 21µM* | -23 | -12% | u
O=C(CCCN1C(=O)/C(=C/c2ccccc2Cl)SC1=S)NNC(=O)c1ccncc1 | 13µM* | 18 | 0% | -31%
NC(=S)N/N=C/c1ccc(/C=N/NC(N)=S)cc1 | u | 6 | 9% | 18µM*
CC[C@H]1C(c2ccc(F)cc2)=NN(c2ccccc2)[C@@H]1CO | 6.5µM* | -7 | -7% | u
c1ccc(-c2cn3c(n2)-c2ccccc2C3)cc1 | 12% | u | 6.3µM* | -3%
C/C(=N\Nc1nc(N2CCCCC2)nc(N2CCOCC2)n1)c1ccccc1O | u | -4 | -4% | 12µM*
O=C(NNC(=O)c1ccccc1F)c1ccc(S(=O)(=O)N2CCCCC2)cc1 | -21% | 3 | 6% | -17%
Cc1ccc(S(=O)(=O)N2CCN(c3nc(-c4cccs4)nc4ncccc34)CC2)cc1 | x | 3 | x | x
C/C(=C\C(=O)c1ccc(Br)cc1)NNC(=O)c1ccccc1 | -1% | -1 | -25% | 11%
CN1CCC(=O)N(C(CSc2ccc(Br)cc2)c2ccccc2)CC1 (configuration not stated) | x | 0 | x | x
CC1=CC(C)(C)n2c(O)c(N=N)c3c(C)c(C)cc1c32 | 23µM* | 27 | -5% | u
COc1ccccc1CNC(=O)[C@H](CCSC)NC(=O)[C@@H]1Cc2ccccc2CN1 | 16% | 0 | 0% | 7.3µM*
O=C(CC1C(=O)CCCC1=O)c1ccccc1 | 15µM* | -6 | -10% | u
Cc1cccc(OCc2nnc(SCC(=O)Nc3ccc(N4CCOCC4)cc3)o2)c1 | 3% | 2 | 0% | -2%
C/C(=N\NC(=O)CN1CCCCC1)c1ccccc1O | 15% | -16 | -7% | 6.5µM*
COc1c(Cl)cnn(-c2ccc(Cl)c(Cl)c2)c1=O | 23µM* | 6 | 1% | u
CCCn1c(C(C)Nc2nc(-c3cc(Cl)c(N)c(Cl)c3)cs2)nc2cc(Cl)c(N3CCCCC3)cc21 (configuration not stated) | -5% | -12 | 3% | -1%
SMILES | MCF10A rereplic | Giardia killer | uPA surface inh | SW480 rereplic
N#CC1(Nc2ccc([N+](=O)[O-])cc2)CCCC1 | 4% | 17 | -4% | 8%
COc1ccccc1N1CCN(C(=O)/C=C/c2cccc([N+](=O)[O-])c2)CC1 | 1% | -11 | 1% | -91%
COc1cc(C=O)c(Br)cc1OCc1ccc(C)cc1 | 9.2µM* | -5 | -4% | u
O=C(c1cc2cc(F)ccc2[nH]1)N1CCC(Cc2ccccc2)CC1 | 8.2µM* | -16 | 1% | 5%
COc1ccc(-c2sc3cc4c(cc3c2C#CCO)OCO4)cc1 | u | -12 | 18% | u
COc1ccc(CCNC(=O)c2c(C)nn(CC(C)C)c2Cl)cc1 | 3% | 9 | -2% | -3%
Cc1ccc(Cn2c(/C=C/c3ccco3)nc3ccccc32)cc1 | -2% | 4 | 17% | -9%
CCOC(=O)/C(C#N)=C1/C=C(C)NC(c2ccccc2O)=N1 | 6.5µM* | 1 | -1% | 6%
C[C@H]1C(=O)N(S(=O)(=O)c2ccc([N+](=O)[O-])cc2)[C@H]1c1ccc(F)cc1 | x | 6 | x | x
CN(C)/C=C/C(=O)c1ccc(F)cc1 | 18µM* | -6 | -5% | -13%
COc1ccc(NC(=O)CN2C(=O)NC3(CCCC3)C2=O)c(OC)c1 | 0% | -15 | 6% | -1%
CCCOc1ccc2[nH]c(C(=O)N/N=C/c3cc(OC)c(OC)c(OC)c3)cc2c1 | u | 3 | -3% | 4%
O=C(CSc1nnc(-c2ccccc2)o1)Nc1ccccc1F | 0% | -3 | u | 0%
Cc1ccc(NC(=O)C(=O)Nc2ccc(C)cn2)nc1 | -8% | -1 | -2% | -13%
COc1cc(N=c2ssnc2Cl)c(OC)cc1Cl | 21µM*! | -8 | -1% | u
Cn1c(=O)[nH]c(NCCc2ccc(O)cc2)c([N+](=O)[O-])c1=O | -2% | 9 | 3% | -4%
COc1cc2c(cc1OC)C(C)N(C(=O)Nc1ccccc1)CC2 (configuration not stated) | u | 6 | -9% | 5.2µM*
CN(Cc1ccc(F)cc1)Cc1nc(-c2cnccn2)no1 | -4% | -1 | -2% | 13µM*
CC1(C)CCC[C@]2(C)C(CS(=O)c3ccccc3)=C(C=O)CC[C@@H]12 (some centres not stated) | u | -20 | -6% | u
CCN(C(=O)COC(=O)c1ccc(=O)n(Cc2ccccc2)n1)C1CCS(=O)(=O)C1 (configuration not stated) | 6% | -19 | -3% | -2%
O=C(/C=C/c1ccc(N2CCCCC2)c([N+](=O)[O-])c1)c1ccc(O)cc1 | 21% | -4 | -11% | u
c1ccc(-c2nc(N3CCCC3)nc3ccccc23)cc1 | 23µM* | -7 | -7% | 18µM*
OCCN(CCO)c1nc(N2CCCCC2)c2nc(N(CCO)CCO)nc(N3CCCCC3)c2n1 | 7µM* | -7 | 16% | 12µM*!
Cc1ccc(NC(=O)CCN2C(=O)NC3(CCCC3)C2=O)c(C)c1 | 10% | 30 | -5% | -1%
C/C(=N\NC(=O)c1cc(C)nc2ccccc12)c1ccncc1 | 12µM* | -6 | -15% | 5.2µM*
CCCCCCc1cc2cc(C(=O)OCC)c(=O)oc2cc1O | u | 29 | 2% | 1.3µM*
CCN1CCC(CN2CCNC2=S)CC1 | -14% | -1 | 7% | 16µM*
CCOC(=O)/C(=C\c1ccc(OC)c(OC)c1)C(=O)c1cccnc1 | 26µM* | 0 | 0% | 20%
CC1CCCCC1NC(=O)CNC(=O)c1cccs1 (configuration not stated) | -2% | 13 | 1% | -3%

Source: PubChem BioAssay (National Center for Advancing Translational Sciences (NCATS))
